Source: PubChem BioAssay (National Center for Advancing Translational Sciences (NCATS))
CtBP-E1A blk – inhibitors of CtBP/E1A interaction; AlphaScreen GST-E1A/His-CtBP binding, 1536-well; hits give low values; activity change, % (concentration not given with the values); 340,000 compounds, 0.49% hits
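GST-E1A and His-tagged CtBP (125 nM each as 5X stock) were preincubated with pin-transferred compound for 2 h at 37 °C in the dark, then glutathione donor and nickel acceptor beads were added for 1 h before AlphaScreen reading.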
pAkt inh – blocks phosphorylation of Akt | 360,000 compounds, 0.32% hits | activity change, % for hits at 50 µM | Neuro2A IGF-stimulated pAkt S473 HTRF, 20 min; hits give low values; in the data active = activity change below about -80%; inconclusive = mostly about -51% to -80%
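Neuro2A cells in DMEM with 0.5% FBS, overnight at 37 deg C, given compound at single 50 µM final, then IGF (6 nM final) for 20 min at 37 deg C. Lysed; phospho-Akt Ser473 by HTRF after 24 h, 665/615 ratio.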
PI4K2A inh – inhibitors of human PI4K2A. purified PI4K2A, ADP-Glo luminescence, 1 h; hits give low values. 420,000 compounds, 0.13% hits. AID 1346378. activity change, negative = inhibition, % at 76.9 µM; in the data active = activity change below about -50%; inconclusive = mostly about -30% to -49%;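 also: -100% = wells without enzyme as full effect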
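In this quantitative HTS, ADP production by PI4K2A was quantified luminescently after 1 h at ambient temperature; 100 microM adenosine served as plate-quality control.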
Six1-Eya2 inh – Six1/Eya2 interaction inhibition; Q15475+O00167; AlphaScreen GST-Six1/His-Eya2 binding, biochemical; hits give low values; activity change, % (concentration not given with the values); 360,000 compounds, 0.56% hits; AID 651725
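Homogeneous AlphaScreen proximity assay pairing GST-Six1 with His-tagged Eya2 (added as 5X mix: 250 nM and 500 nM) in 50 mM Tris pH 8.0, 300 mM NaCl, 1 mM TCEP. Glutathione donor and nickel acceptor beads; 1 h, 37 °C, dark.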
PI5P4Ka inh – blocks human PI5P4K alpha kinase activity | P48426 | PI5P4Kalpha enzyme, ADP-Glo luminescence, 60 min; hits give low values | max response, % | 330,000 compounds, 1.2% hits | AID 652105; active = max response of -50% or lower; inconclusive = between -30% and -50%; inactive = -30% or higher; also: value at the top dose of about 77 µM
Target sequence (P48426 whole entry, looked up): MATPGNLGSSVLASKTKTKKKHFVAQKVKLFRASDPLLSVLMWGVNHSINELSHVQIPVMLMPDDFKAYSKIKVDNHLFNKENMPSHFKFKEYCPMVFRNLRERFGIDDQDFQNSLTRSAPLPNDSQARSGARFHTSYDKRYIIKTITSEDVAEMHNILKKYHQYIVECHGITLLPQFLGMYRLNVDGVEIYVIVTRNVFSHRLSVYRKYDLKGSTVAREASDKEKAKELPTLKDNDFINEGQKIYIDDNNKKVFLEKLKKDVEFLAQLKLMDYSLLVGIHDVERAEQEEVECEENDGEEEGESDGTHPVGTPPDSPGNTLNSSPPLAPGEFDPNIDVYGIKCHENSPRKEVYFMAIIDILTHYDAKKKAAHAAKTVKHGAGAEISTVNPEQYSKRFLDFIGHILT
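Enzyme plus substrate dispensed, test compounds pinned in, then ATP (5 microM final) added. After 60 min at RT, ADP-Glo reagent 1 for 45 min and reagent 2 for 30 min preceded luminescence imaging.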
* hit, by the source's call; i = inactive; ? = inconclusive; · = no result given. An excerpt weighted towards active compounds, which were near 1.8% of everything screened. Rule as the data show it, unless noted: active = activity change below about -65%; inconclusive = mostly about -30% to -63%; inactive = weaker than that. Unless noted, % is scaled to controls: 0 for no effect and ±100 for the full control effect.

SMILES	CtBP-E1A blk	pAkt inh	PI4K2A inh	Six1-Eya2 inh	PI5P4Ka inh
Cc1[nH][nH]c(=O)c1C(c1ccc(-c2ccc(Cl)c(C(=O)O)c2)o1)c1c(C)[nH][nH]c1=O	-2	i	-59*	?	-22
CC1=C(C(=O)OCc2ccccc2)C(c2ccc3ccccc3c2)NC(=O)N1CCCC(=O)O (configuration not stated)	0	i	1	2	-101*
C=CCOc1ccc(/C=C2\SC(=S)N(NS(=O)(=O)c3ccccc3)C2=O)cc1	5	i	-4	2	-56*
O=[N+]([O-])c1ccc(CSc2ncnc3c2ncn3[C@@H]2O[C@H](CO)[C@@H](O)[C@H]2O)cc1	3	i	-1	0	1
COc1ccc(C(=O)OCC(=O)N2CCCCC2)cc1[N+](=O)[O-]	5	i	6	6	-2
COc1ccc(N=Nc2ccc3ccccc3c2)c(O)c1	·	i	-5	?	98
COc1cc(/C=C2\SC(=Nc3ccc(Cl)c(C(=O)O)c3)NC2=O)c(Br)c(Br)c1O	?	i	-2	?	-106*
O=S(=O)(O)c1cc(O)c2c(O)c(N=Nc3cc(Cl)ccc3O)c(S(=O)(=O)O)cc2c1	-95*	i	-53*	-75*	-76*
Oc1ccc(C=NNC(=S)Nc2cccnc2)nc1	-6	i	?	-97*	-28
COC(=O)c1cn(Cc2ccccc2C)nn1	-8	i	-4	-7	1
CC(=O)Nc1ccc(/C=C/c2nc3ccccc3[nH]c2=O)cc1	-5	i	-1	-1	-1
CC(C)(C)c1ccc(C(=O)O/N=C(\N)c2ccccn2)cc1	-1	i	?	6	-4
Cn1c(=S)[nH]c2scc(-c3cccs3)c2c1=O	-13	i	-2	-15	?
CC(=O)Nc1cccc(Oc2ncnc3scc(-c4ccccc4)c23)c1	1	i	2	8	1
CCCCC(=O)N/N=C/c1ccc(Sc2cccc3cccnc23)o1	-88*	i	-3	-80*	6
Cc1cc(C(=O)OCC(=O)Nc2ccc(S(=O)(=O)N3CCOCC3)cc2)c(C)o1	-4	i	5	-9	6
O=S1(=O)CC(O)C(O)CS1 (configuration not stated)	5	i	1	0	-69*
CCOC(=O)c1cnc(-n2[nH]c(C)c(Cc3ccccc3)c2=O)[nH]c1=O	-92*	i	-2	-82*	-9
COC1=C(OC)C(=O)c2ccccc2C1=O	·	·	-24	·	·
Cc1ccc(SCc2cc(=O)c3c(=O)n(-c4ccccc4)[nH]c3[nH]2)cc1	-13	i	-10	-16	-62*
O=C(Nc1cccc(N=Cc2cc(Cl)cc(Br)c2O)c1)c1ccco1	-7	i	-7	-2	-55*
Cc1cc(C)c(NC(=O)COC(=O)c2cccc3c2C(=O)c2ccccc2C3=O)c(C)c1	?	i	0	?	4
CCCOC(=O)c1ccc(NC(=O)Cn2nnc3sc4c(c3c2=O)CCC(C(C)(C)C)C4)cc1 (configuration not stated)	·	·	-4	·	·
O=C(NC(=S)Nc1cc(S(=O)(=O)N2CCOCC2)ccc1O)c1ccco1	0	i	1	-6	-8
CCOC(=O)c1c(NC(=O)CSc2nnc(-c3ccc(OC)cc3)o2)sc2c1CCC2	1	i	-10	0	3
SMILES	CtBP-E1A blk	pAkt inh	PI4K2A inh	Six1-Eya2 inh	PI5P4Ka inh
CCN(CC)S(=O)(=O)c1cc(NC(=O)Cn2ncc(Cl)c(Cl)c2=O)ccc1C	17	i	-11	-8	-83*
NC(=S)N/N=C/c1coc2ccc(Br)cc2c1=O	-5	i	4	-7	-22
CCOC(=O)CSc1nn(-c2ccccc2)c(=S)s1	10	i	-3	10	-3
O=C1NN(c2ccccc2)C(=O)/C1=C\c1ccc2c(c1)OCO2	11	i	-5	3	2
Oc1c(Cl)cc(Cl)cc1CNc1ccccn1	?	i	2	-72*	-1
Cc1ccc(NC(=O)c2nc(S(C)(=O)=O)ncc2N(Cc2ccco2)Cc2ccco2)cc1	·	·	-2	·	·
Cc1ccc(S(=O)(=O)c2[nH]c(-c3ccccc3)nc2SCC(=O)O)cc1	·	·	0	·	·
O=[N+]([O-])c1ccc(O)c(/C=N/Nc2ncnc3c2cnn3-c2ccccc2)c1	?	i	0	-14	-75*
CC(C)NC(=O)c1sc2nc(-c3cccs3)cc(-c3cccs3)c2c1N	1	-94%*	1	7	·
COc1cccc(N=Nc2ccc3ccccc3c2O)c1	·	i	-4	-82*	2
COc1ccc(/C=C2/SC(=S)N(NS(=O)(=O)c3ccccc3)C2=O)cc1	0	i	-6	-10	?
O=C(CN1C(=O)NC2(CCCC2)C1=O)NCc1ccc(F)cc1	0	i	1	-6	-7
COc1cccc(NC(=O)c2ccc(NC(=O)C3CC(=O)OC34CCCCC4)cc2)c1 (configuration not stated)	-80*	i	-1	?	-7
COc1cc(C(=O)NC2(C(F)(F)F)C(=O)NC(C)=C2C#N)cc(OC)c1OC (configuration not stated)	·	·	-2	·	·
CCOc1cc(/C=C2\N=C(SCC)SC2=O)cc([N+](=O)[O-])c1OC(C)=O	-10	i	7	-2	-68*
COc1cc([C@@H]2OC[C@@H]3[C@H]2CO[C@@H]3c2ccc3c(c2)OCO3)ccc1O	0	i	0	0	2
O=C(COC(=O)Cc1ccc(Cl)cc1)Nc1ccc2[nH]c(=O)[nH]c2c1	-1	i	-1	-6	-2
O=c1c(O)cccc2cc(O)c(O)c(O)c12	·	i	?	?	-83*
CC(=NNC(=S)Nc1cccc(C)c1)c1ccccn1	3	i	-6	-81*	-24
CC1OC(OCC2OC(Oc3c(-c4ccc(O)cc4)oc4cc(O)cc(O)c4c3=O)C(O)C(O)C2O)C(O)C(O)C1O (configuration not stated)	3	i	-6	-13	-67*
Cc1ccc(-n2sc3ccccc3c2=O)cc1	-9	i	-8	-9	-104*
COc1ccc(C(=O)COc2ccccc2N2C(=O)C3C4C=CC(C4)C3C2=O)cc1 (configuration not stated)	-2	-139%*	-10	-4	4
CC(=O)Nc1c2c3c(cccc3n(C)c1=O)C(=O)c1ccccc1-2	-3	-113%*	10	-13	-3
Cn1c(=O)c2c(nc(Oc3ccccc3)n2Cc2c(Cl)cccc2Cl)n(C)c1=O	·	·	4	·	·
CC(C)N1CCc2c(sc(NC(=O)CCS(=O)(=O)c3ccccc3)c2C#N)C1	-2	i	2	8	-3
CC(C)CC1C(C#N)=C(N)Oc2n[nH]c(-c3ccccc3)c21 (configuration not stated)	-2	i	2	-1	-57*
Cc1[nH]n(-c2ccc(Br)cc2)c(=O)c1/C=N/NC(=O)c1ccccc1	·	i	0	-11	1
Cc1cccc(C(=O)Oc2ccc(/C=N/NC(=O)c3ccncc3)cc2)c1	4	i	1	-5	3
O=C1NC(=Nc2cccc(O)c2)S/C1=C\c1cccnc1	4	i	-7	13	-60*
COc1cc(/C=C2\C(=O)ON=C2c2ccccc2)cc(Br)c1O	-1	i	6	-7	-85*
